This is an account of results in PubChem BioAssay AID1508600 (Functional Genomics Laboratory (NCATS/FGL), 2020).

Screen size: about 53,000 sequences; about 3,700 (7%) were called active.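 The calls were made as follows: active = gene knockdowns whose robust z-score for IL-1 alpha signal is at least 2 or at most -2, so actives lie on both sides; inactive = the rest.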 The full list was thinned out, with actives kept by preference.

A short description of this assay: Components of the Cytosolic LPS Sensing Pathway: Gene Identification via Genome-wide siRNA Screen.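 Also: robust z of the log signal after scaling to non-targeting control siRNA wells of the plate.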 The conditions noted are these: RAW264.7 macrophages, IL-1a HTRF, actives lie on both sides, screened at 100 nM (by protocol), cells primed 5 h with Pam3CSK4 first. The method, boiled down:
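Mouse macrophage line RAW264.7 is transfected with siRNA (100 nM final), grown 48h, primed with TLR ligand Pam3CSK4 5 h and given intracellular LipidA 24 h. IL-1a in supernatant is read by HTRF and viability by luminescence.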
A general note: In TR-FRET formats the signal depends on donor and acceptor labels being close together.
With GGAAGAACCACCACAAACUTT against Cstdc2, the z-score was -0.0281 (inactive).

Turning to CGGAAGUAAAAAGAACUACTT against Olfr1321, the z-score was 3.01 (active).

Take GCACAGAGGAUGUACGUUATT against Cstad: the z-score was -0.665 (inactive).

As for GGUUCCUCACAAGCAUUCUTT against Olfr818, the z-score was 0.276 (inactive).

For the sequence GGAUGCCUGAGUGCUACAUTT against Lsm4, the z-score was -0.837 (inactive).

With GGAUACAAUGCAACUGUCCTT against Kif4, the z-score is -1.08 (inactive).

For the sequence GGACAGCAGCAACAACAUCTT against Dnase1l3, the z-score was -2.04 (active).

Consider GGCCUCAGACCUUCUAUGATT against Mtap, for which the z-score was -0.149 (inactive).

Take GGAUUUGUGUCCAUCGUGCTT against Olfr66: the z-score was 0.00905 (inactive).

As to GCAUUAUUCAUAUGUUGGUTT against Fpr-rs4, the z-score was -0.318 (inactive).

Take GGUUUCCAGUUAUCUUAAUTT against Glipr1l2: the z-score is 1.46 (inactive).

For the sequence GGAAGAAGAUCACCAUCAUTT against Ifi204, the z-score was -2.64 (active).

Turning to GCAGAAGUUCAUUUUCCUATT against Olfr145, the z-score was 0.969 (inactive).

Consider AGCCGAUCCUGUGCCUGUUTT against Dnph1, for which the z-score was 0.592 (inactive).

Consider CGAUACCCAACUGUUGAAATT against Ap5m1, for which the z-score is 1.12 (inactive).

In the case of GGUAUAUGGAACCAUGGGATT against Psmb9, the z-score was -0.565 (inactive).

As for CCGAGAACCUUAAACUCCCTT against Sowahc, the z-score was 0.161 (inactive).

For the sequence GGGAACGCAACAUUUCUCCTT against Oxld1, the z-score is 2.34 (active).

For GCUUUAGGAAAUUUUGUGUTT against Ska3, the z-score is -1.05 (inactive).

As to GGGAAUGAACCUAGAAGAGTT against Tymp, the z-score was -1.2 (inactive).

Consider CGAGAUGGGAGAUUGAAAUTT against Ms4a8a, for which the z-score is 0.47 (inactive).

For the sequence CCCUGUAAAGAUCGAGAAGTT against Zfp296, the z-score is 0.241 (inactive).

Regarding CCUAUCAUGUUAAAAACAGTT against Grem2, the z-score is -1.13 (inactive).

Regarding GGUGUAGAAUAGGACAAAUTT against Ntsr2, the z-score was 0.43 (inactive).

Consider CGAGCCCAUGUCAGAUCAGTT against Minar1, for which the z-score is -2.33 (active).

Consider CCAACAUCUAGAGAGUCUGTT against Olfr1031, for which the z-score was -1.36 (inactive).

With GGAUCAAACAAAUCAUCAATT against Plscr4, the z-score is -0.895 (inactive).

In the case of GGCUGCAUUACCCAGCUUATT against Olfr853, the z-score is 0.719 (inactive).

Turning to GUAUGACCAGAAGAAAAAGTT against Lrrc72, the z-score is -2.19 (active).

For the sequence GGCAGUCAGCUAAUGCUUATT against Pros1, the z-score is -0.372 (inactive).

In the case of GGAAGCUAUAUAUCAAGAATT against Tcea1, the z-score is 0.69 (inactive).

Turning to CGAAUUCAAAAAGCUAGAGTT against Gsto1, the z-score is 0.0531 (inactive).

For the sequence GGUUUCAUUUGGAUUUGCATT against Glyr1, the z-score was 0.491 (inactive).

As to GCUUUACCUGCAUAUUCCATT against Nradd, the z-score was -2.04 (active).

Take GGAAGACAAAGAUUCUAGUTT against Abcc1: the z-score was -1.06 (inactive).

Consider “GGAGCUGACGUGCUACUUATT against Speg”, for which the z-score is 2.6 (active).

GGUGGAGAAGAGUUUCUGCTT against Gpr132: the z-score was 0.375 (inactive).

In the case of GCACUCAAGACCUGUAUGATT against Cldn18, the z-score was 0.627 (inactive).

GGGCAACACAGGACAUCUATT against Amot: the z-score was -0.35 (inactive).

Consider GCACCUGAAGACUAAUGUUTT against Gcnt2, for which the z-score was 0.509 (inactive).

On to GGCAGUUAACACUUAAUGATT against Foxp2, for which the z-score is 0.609 (inactive).

On to GGAUGAGCAUAAAAGUCCUTT against Atf7ip, for which the z-score is -0.536 (inactive).

In the case of GGAGCUAGCCAACUUCGAUTT against Lsr, the z-score is -0.182 (inactive).

As for GGUUUGUCAGGUUCUAAAATT against Atf1, the z-score was 2.34 (active).

GCACCAUUUGAGUUUUUCUTT against Vmn1r8: the z-score is -0.578 (inactive).

In the case of GGUACUAAAUAAAAGACCGTT against Dsc2, the z-score is 1.15 (inactive).

GGAGUACGAGCAAAUGGUGTT against Nfkbia: the z-score was 0.5 (inactive).

Regarding GGAGAAGUUUAGUGAAGAATT against Rmdn2, the z-score is -2.48 (active).

Consider GGAAGACCUAAACAACGGCTT against Dusp10, for which the z-score is -1.55 (inactive).

For the sequence GGGAAACAGAAGUAUCUAUTT against Ar, the z-score was -0.708 (inactive).

GGACUUGAAAGACGAGAUATT against Cyp19a1: the z-score was 0.31 (inactive).

GCAGUGAACCGUAUUGGACTT against Ncam1: the z-score was 0.406 (inactive).

Turning to GCCUUGACAGAGGUAUUGATT against Ovgp1, the z-score is -1.46 (inactive).

Turning to CCGAGUCCAGAACACUCUUTT against Aff2, the z-score was -0.616 (inactive).

Take CCCAUGCUUAUUACCGAGATT against Rab37: the z-score was 0.0517 (inactive).

GCCUAUACUAUAGAAUUACTT against Sgsm2: the z-score was 2.2 (active).

Take GCGUGGAGAACCGUUAAUCTT against Shroom3: the z-score was 0.845 (inactive).

In the case of CCAACCUAUAAGUUAAUGATT against Mrps22, the z-score is -0.735 (inactive).

As for GGGAAUCAAAGGCUUUGGGTT against Ms4a1, the z-score is -1.15 (inactive).

As for GGUAUUAGUAUGUAUCUUCTT against Olfr135, the z-score is 0.305 (inactive).

For the sequence GGCCAAGUUCCAUAUCACCTT against Eefsec, the z-score is 0.46 (inactive).

As to GGUAUGGAUGAAGAACUAGTT against Pdhb, the z-score is 1.62 (inactive).

For the sequence GGUCUUGCUGAUCAACAACTT against Adgrb2, the z-score was 2.53 (active).

Take GGGUUCAGAGGUCAUCAACTT against Lin37: the z-score is -1.95 (inactive).

As for GGCCAGAGACUGCCUGAUUTT against Acaa1b, the z-score was 0.225 (inactive).

In the case of GCAAGAGACCAUGAGAAAUTT against Ccdc18, the z-score was -0.149 (inactive).

GGGAGAUGCAACCUCUCUUTT against Dennd5b: the z-score is 2.91 (active).

Take GGUUUAAGAAUGAAGUGGATT against Mtmr3: the z-score was -1.18 (inactive).

GGCUUACGUGGUGUGCACUTT against Galr1: the z-score is 0.345 (inactive).

In the case of GGUUAUCGCAUUUGGUGGUTT against Olfr1511, the z-score is 0.104 (inactive).

Turning to GCAUGACAGUCAACACAAGTT against Slc35f6, the z-score is 2.04 (active).

In the case of GGUUUACAGCAUCAUUAAATT against Shmt1, the z-score was 0.345 (inactive).

Regarding GUGCUCUAUGUCUUCACUGTT against Ltb4r2, the z-score was -1 (inactive).

For the sequence GCAUCAUUUUAACACUUCUTT against Tubd1, the z-score was -0.0435 (inactive).

In the case of CCAGUUGAGUCACUUACUGTT against Borcs7, the z-score is 0.667 (inactive).

Consider GGCAGCAAGGAAACUAUUATT against Kpna3, for which the z-score is 1.39 (inactive).

Turning to GGACUUCAAGGAUAGUGAGTT against Osm, the z-score was -1.13 (inactive).

For the sequence CGAAUUCAUACCAGUGUGCTT against Ndufa10, the z-score is 2.84 (active).

As for GGAAGCUUUUGUCGGUCCATT against Hap1, the z-score was -0.361 (inactive).

As for GGUUCCUUAAUUUAUUGCCTT against Fbxl22, the z-score is 2.31 (active).

In the case of “GUACACUCAAUCACUCUUGTT against Rexo5”, the z-score was 0.966 (inactive).

Take GCACUGCAUAUUCCGCACUTT against Nubp2: the z-score was 1.4 (inactive).

Take GGUCCAAAAGUUGUUUCAATT against Oga: the z-score was 3.12 (active).

CCGAGAGGUUUAAGGUCUCTT against Nsg1: the z-score was 1.18 (inactive).

On to GGAUCAUUCCUUUGGUUAGTT against Fabp5, for which the z-score is -1.34 (inactive).

Regarding GUACAAGUGUGGACCCUUATT against Chchd2, the z-score is 0.409 (inactive).

Take GGAUUUGAGGUUUUAGGAATT against Qtrt2: the z-score was -0.0174 (inactive).

On to GCUUCGGCCUCAGUAUUCATT against Pigb, for which the z-score is 0.0355 (inactive).

Take GGCAACUUGAUUGUAAACUTT against Zic2: the z-score was 0.795 (inactive).

For the sequence ACUAUGGUUGGUUCAAACGTT against Acat2, the z-score is -1.23 (inactive).

For the sequence CCCAGGUAGAGACAUUGCUTT against 6330444E15Rik, the z-score was -1.89 (inactive).

In the case of GGAAAACAGUGGUAGCUUATT against Cnp, the z-score is 0.187 (inactive).

Turning to GGGUACAAAACUUGAACUUTT against Gins3, the z-score was 2.84 (active).

On to GGCCAGAAAGGCAGCAAAGTT against Msgn1, for which the z-score is -1.03 (inactive).

Turning to GGAAUCUGCUAUGCUUAAATT against Rdh16f2, the z-score was -1.84 (inactive).

In the case of GGGUUGAUUGACGAAGCCATT against Fga, the z-score is -1.75 (inactive).

Regarding GGUGAAAUUCUGAAUGAAATT against Gatb, the z-score is -0.0515 (inactive).

On to CCUAAUGUACACUAACUAUTT against Hsd17b14, for which the z-score is 1.84 (inactive).

For the sequence CGGUAUUUGUCUGUAUCCUTT against Npc2, the z-score was -1.71 (inactive).

As to CCGAAAAUGAGAUAAAGUCTT against Polr2k, the z-score was -1.88 (inactive).

Turning to GCGAGAAUUGGACAAAUUATT against Acot12, the z-score is 0.784 (inactive).

On to GCGAAGACGGAAGCAUAUUTT against Emc8, for which the z-score is 0.12 (inactive).

For the sequence GGCCCAAGGAAUAAUCAAGTT against Satb2, the z-score was 2.48 (active).

On to CCUGGAUCAGCAAUCCACATT against Lpxn, for which the z-score was -0.503 (inactive).

As for GCAUCGCUAAGUCCGUCUUTT against Aqp4, the z-score was -0.1 (inactive).

As to GGUAUUUAGGUUGAUAACATT against Kbtbd8, the z-score was -0.206 (inactive).

CCUCGUGUUACUUUUACCCTT against Olfr13: the z-score is -1.51 (inactive).

In the case of GGUGAGAAGACCAUUGAUUTT against Insr, the z-score was 0.459 (inactive).
